# Several values for one entry are separate records, joined by “and”; a condition that tells them apart may be missing. Identical values can stand only once. Records with an inconclusive call do not appear. Activity calls are given as the source filed them.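 How the source made its calls, unless noted: active means normalized viability below 100% at a tested concentration; inactive means the rest.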
# Tests used:
# [1] = growth inhibition of DIPG cells – cell-based, MIPE4.0 library, CellTiter-Glo luminescence, qHTS (AID 1347066; cut-off not given, nearly all actives have AC50 up to about 30 µM;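 further: cells exposed to compound for 48 hours before readout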); settings: SU-DIPG-VI viability, CellTiter-Glo ATP luminescence
# [2] = JHH-DIPG-1 glioma cell viability, MIPE5.0 library, CellTiter-Glo luminescence, qHTS (AID 1347067; cut-off not given, nearly all actives have AC50 up to about 26 µM;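 further: cells exposed to compound for 48 hours before readout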); settings: JHH-DIPG-1 glioma viability, CellTiter-Glo ATP luminescence
# [3] = growth inhibition of DIPG cells – cell-based, MIPE5.0 library, qHTS (AID 1347068; cut-off not given, nearly all actives have IC50 up to about 30 µM); settings: SU-DIPG-XXV viability
# [4] = MELAS cybrid and Rieske KO viability enhancers – cell-based, MELAS cybrids, Rieske KO mouse fibroblasts, CellTiter-Glo, primary screen (AID 1508586;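 active means mean z-score across replicates of 1.96 or higher in either the MELAS or the Rieske mutant cell line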;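 further: z relative to plate mean and SD of compound and empty wells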); settings: low glucose
# [5] = viability loss with induced miR-34 in A549 – imaging, A549 dox-inducible miR-34, nuclei and caspase counts, primary screen (AID 1347080;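 active means compounds whose cell count with miR-34 switched on is under 0.7 times the count with it off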); settings: A549 miR-34 inducible, Hoechst nuclei count, 48 h
# [6] = blockers of cellular phospholipid synthesis – cell-based, LOPAC library, screen 4, primary screen (AID 1347384; call rule not given here); settings: animal cells, phospholipid biosynthesis inhibition screen; at 10 µM
# [7] = compounds altering HSF1 focus formation in cells – imaging, Selleck Cancer Library (AID 1347162; in the data active means plate-normalised HSF1 focus index below about 0.46); settings: human cells, HSF1 nuclear foci imaging, at 10 µM; SSMD: measured here: HSF1 foci SSMD mean; cell count: measured here: cell number; plate-normalised HSF1 focus index: stronger effect = lower value
# [8] = drug combination growth inhibition, ovarian cancer – cell-based, oncology-focused library, rucaparib conditional, profiling panel (AID 1508598); settings: patient-derived ovarian cancer cells, CellTiter-Glo viability, 144 h, stronger effect = lower value
# [9] = chitosan synthesis blockers in C. neoformans – flow cytometry, Cibacron Brilliant Red staining (AID 1347148; call rule not given here;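 further: compound exposure lasted three days at 37 degrees C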); settings: Cryptococcus neoformans chitosan, stronger effect = lower value; at 10 µM unless noted
# [10] = MELAS cybrid survival, CellTiter-Glo 48 h, stronger effect = higher value
# [11] = Rieske KO mouse fibroblast survival, CellTiter-Glo 72 h
# [12] = stronger effect = lower value, cell number ratio, induced over uninduced
# [13] = measured here: relative caspase fold change +Dox/-Dox
# [14] = measured here: total cells with miR-34 induction, stronger effect = lower value
# [15] = measured here: total cells without miR-34 induction
compound,measurement,setting,value
CCCOc1ccc(C(=O)OCCN(CC)CC)cc1N,outcome,[1],inactive
same,outcome,[2],inactive
same,outcome,[3],inactive
same,z-score,[4]; [10],0.278 (inactive) and -0.171 (inactive) and -0.393 (inactive)
same,z-score,[4]; [11],-0.35 and 0.529 and -1.27
Clc1ccc(C(c2ccccc2Cl)C(Cl)Cl)cc1 (stereo not drawn),AC50,[1],23.5 µM (active)
same,AC50,[2],20.9 µM (active)
same,fold change,[5]; [12],1.02 (inactive) and 0.901 (inactive) and 0.92 (inactive)
same,fold change,[5]; [13],1.69 and 0.413 and 1.68
same,cell count,[5]; [14],9100 and 8310 and 10700
same,cell count,[5]; [15],8890 and 9220 and 11600
same,outcome,[6],inactive
same,z-score,[4]; [10],-0.255 (inactive) and -0.0992 (inactive)
same,z-score,[4]; [11],0.722 and 0.331
COc1cc(NS(=O)(=O)c2ccc(N)cc2)nc(OC)n1,outcome,[1],inactive
same,fold change,[5]; [12],0.911 (inactive) and 0.916 (inactive) and 0.961 (inactive)
same,z-score,[4]; [10],-0.175 (inactive) and 0.0464 (inactive) and -0.547 (inactive)
same,z-score,[4]; [11],0.68 and -0.334 and -1.37
CC[C@@]1(O)C(=O)OCc2c1cc1n(c2=O)Cc2cc3c(CN(C)C)c(O)ccc3nc2-1,outcome,[1],inactive
same,AC50,[2],4.17 µM (active)
same,SSMD,[7],-8.15
same,cell count,[7],6870
same,plate-normalised HSF1 focus index,[7],0.582 (inactive)
same,outcome,[6],inactive
same,z-score,[4]; [10],-0.568 (inactive) and -2.28 (inactive) and -2.25 (inactive)
same,z-score,[4]; [11],0.849 and -0.703 and -1.06
same,viability,"[8]; at 0.000305 µM, OCI-C5x cells, with rucaparib 10 µM, 100% = cells with rucaparib alone",104% (inactive)
same,viability,"[8]; at 0.000305 µM, OCI-C5x cells, without rucaparib",104% (inactive)
same,viability,"[8]; at 0.000305 µM, OCI-P5x cells, with rucaparib 20 µM, 100% = cells with rucaparib alone",94.2% (active)
same,viability,"[8]; at 0.000305 µM, OCI-P5x cells, without rucaparib",107% (inactive)
same,viability,"[8]; at 0.00122 µM, OCI-C5x cells, with rucaparib 10 µM, 100% = cells with rucaparib alone",89.3% (active)
same,viability,"[8]; at 0.00122 µM, OCI-C5x cells, without rucaparib",92.9% (active)
same,viability,"[8]; at 0.00122 µM, OCI-P5x cells, with rucaparib 20 µM, 100% = cells with rucaparib alone",83.1% (active)
same,viability,"[8]; at 0.00122 µM, OCI-P5x cells, without rucaparib",79.7% (active)
same,viability,"[8]; at 0.00488 µM, OCI-C5x cells, with rucaparib 10 µM, 100% = cells with rucaparib alone",83.9% (active)
same,viability,"[8]; at 0.00488 µM, OCI-C5x cells, without rucaparib",62.6% (active)
same,viability,"[8]; at 0.00488 µM, OCI-P5x cells, with rucaparib 20 µM, 100% = cells with rucaparib alone",64.6% (active)
same,viability,"[8]; at 0.00488 µM, OCI-P5x cells, without rucaparib",49.2% (active)
same,viability,"[8]; at 0.0195 µM, OCI-C5x cells, with rucaparib 10 µM, 100% = cells with rucaparib alone",61.6% (active)
same,viability,"[8]; at 0.0195 µM, OCI-C5x cells, without rucaparib",46.1% (active)
same,viability,"[8]; at 0.0195 µM, OCI-P5x cells, with rucaparib 20 µM, 100% = cells with rucaparib alone",51.1% (active)
same,viability,"[8]; at 0.0195 µM, OCI-P5x cells, without rucaparib",31.5% (active)
same,viability,"[8]; at 0.0781 µM, OCI-C5x cells, with rucaparib 10 µM, 100% = cells with rucaparib alone",43.7% (active)
same,viability,"[8]; at 0.0781 µM, OCI-C5x cells, without rucaparib",22.5% (active)
same,viability,"[8]; at 0.0781 µM, OCI-P5x cells, with rucaparib 20 µM, 100% = cells with rucaparib alone",31.5% (active)
same,viability,"[8]; at 0.0781 µM, OCI-P5x cells, without rucaparib",11.7% (active)
same,viability,"[8]; at 0.313 µM, OCI-C5x cells, with rucaparib 10 µM, 100% = cells with rucaparib alone",31% (active)
same,viability,"[8]; at 0.313 µM, OCI-C5x cells, without rucaparib",10.3% (active)
same,viability,"[8]; at 0.313 µM, OCI-P5x cells, with rucaparib 20 µM, 100% = cells with rucaparib alone",10.6% (active)
same,viability,"[8]; at 0.313 µM, OCI-P5x cells, without rucaparib",4.1% (active)
same,viability,"[8]; at 1.25 µM, OCI-C5x cells, with rucaparib 10 µM, 100% = cells with rucaparib alone",11.2% (active)
same,viability,"[8]; at 1.25 µM, OCI-C5x cells, without rucaparib",7.82% (active)
same,viability,"[8]; at 1.25 µM, OCI-P5x cells, with rucaparib 20 µM, 100% = cells with rucaparib alone",3.74% (active)
same,viability,"[8]; at 1.25 µM, OCI-P5x cells, without rucaparib",1.56% (active)
same,viability,"[8]; at 5 µM, OCI-C5x cells, with rucaparib 10 µM, 100% = cells with rucaparib alone",4.91% (active)
same,viability,"[8]; at 5 µM, OCI-C5x cells, without rucaparib",4% (active)
same,viability,"[8]; at 5 µM, OCI-P5x cells, with rucaparib 20 µM, 100% = cells with rucaparib alone",5.99% (active)
same,viability,"[8]; at 5 µM, OCI-P5x cells, without rucaparib",4.13% (active)
CS(=O)(=O)c1ccc([C@@H](O)[C@@H](CO)NC(=O)C(Cl)Cl)cc1,outcome,[1],inactive
same,fold change,[5]; [12],0.9 (inactive) and 0.984 (inactive)
same,fold change,[5]; [13],1.05 and 2.01
same,cell count,[5]; [14],7540 and 11000
same,cell count,[5]; [15],8380 and 11100
same,z-score,[4]; [10],0.78 (inactive)
same,z-score,[4]; [11],-3.27
Cc1onc(-c2ccccc2)c1C(=O)N[C@@H]1C(=O)N2[C@@H]1SC(C)(C)[C@@H]2C(=O)O,outcome,[1],inactive
same,fold change,[5]; [12],0.877 (inactive)
same,fold change,[5]; [13],6.72
same,cell count,[5]; [14],9940
same,cell count,[5]; [15],11300
same,z-score,[4]; [10],0.677 (inactive) and 0.0608 (inactive)
same,z-score,[4]; [11],-0.0856 and 0.018
CC(C)(Sc1cc(C(C)(C)C)c(O)c(C(C)(C)C)c1)Sc1cc(C(C)(C)C)c(O)c(C(C)(C)C)c1,outcome,[1],inactive
same,outcome,[3],inactive
same,fold change,[5]; [12],0.81 (inactive) and 0.886 (inactive) and 0.877 (inactive)
same,fold change,[5]; [13],1.96 and 0.704 and 3.16
same,cell count,[5]; [14],8410 and 8070 and 11000
same,cell count,[5]; [15],10400 and 9110 and 12500
same,z-score,[4]; [10],-0.245 (inactive) and 0.14 (inactive)
same,z-score,[4]; [11],-0.773 and -0.118
Fc1ccc(C(c2ccc(F)cc2)N2CCN(C/C=C/c3ccccc3)CC2)cc1,outcome,[1],inactive
same,fold fluorescence,[9],3.48 [at 123.6 µM] (inactive)
same,outcome,[6],inactive
same,z-score,[4]; [10],-1.68 (inactive) and -0.773 (inactive)
same,z-score,[4]; [11],-0.315 and -0.0521
COC(=O)Nc1nc2ccc(S(=O)c3ccccc3)cc2[nH]1 (stereo not drawn),outcome,[1],inactive
same,fold change,[5]; [12],1 (inactive) and 0.95 (inactive) and 1.02 (inactive)
same,fold change,[5]; [13],0.565 and 3.46 and 0.832
same,cell count,[5]; [14],5070 and 6690 and 5080
same,cell count,[5]; [15],5050 and 7040 and 4970
same,z-score,[4]; [10],-0.274 (inactive) and -0.559 (inactive) and -0.178 (inactive)
same,z-score,[4]; [11],0.754 and 0.142 and 0.645
O=c1[nH]cnc2c1ncn2[C@H]1CC[C@@H](CO)O1,outcome,[1],inactive
same,fold change,[5]; [12],0.88 (inactive) and 0.877 (inactive)
same,fold change,[5]; [13],1.12 and 1.04
same,cell count,[5]; [14],8250 and 10000
same,cell count,[5]; [15],9380 and 11400
same,z-score,[4]; [10],-0.8 (inactive) and -0.278 (inactive)
same,z-score,[4]; [11],-0.19 and -0.4
O=C(N[C@H](CO)[C@H](O)c1ccc([N+](=O)[O-])cc1)C(Cl)Cl,outcome,[1],inactive
same,fold change,[5]; [12],0.94 (inactive) and 0.855 (inactive)
same,fold change,[5]; [13],1.13 and 1.29
same,cell count,[5]; [14],8280 and 6420
same,cell count,[5]; [15],8810 and 7510
same,z-score,[4]; [10],-0.509 (inactive) and 0.536
same,z-score,[4]; [11],-3.37 and 2.44
COc1cc([C@H]2Oc3cc([C@H]4Oc5cc(O)cc(O)c5C(=O)[C@@H]4O)ccc3O[C@@H]2CO)ccc1O,outcome,[1],inactive
same,outcome,[3],inactive
COc1ccccc1N1CCN(CC(O)COc2cccc3ccccc23)CC1 (stereo not drawn),outcome,[1],inactive
same,outcome,[2],inactive
same,outcome,[3],inactive
same,outcome,[6],inactive
COc1ccc2[nH]cc(CCNC(C)=O)c2c1,outcome,[1],inactive
same,outcome,[2],inactive
same,outcome,[3],inactive
same,outcome,[6],inactive
same,z-score,[4]; [10],-0.429 (inactive) and 0.313 (inactive) and -0.146 (inactive)
same,z-score,[4]; [11],-0.494 and 0.0961 and -0.273

# — PubChem BioAssay
